Screening data from PubChem BioAssay.
Shown is part of a subset that was picked to be rich in hits.
CHX counter: counter-screen for Shiga toxin inhibitors: cycloheximide protein synthesis inhibition; cell reporter, cycloheximide protein synthesis inhibition counterscreen; max response, %; 300,000 compounds, 12% hits; AID 2314; in the data active = max response mostly above about 13%, no sharp cut-off; inactive = mostly below about 14%; also: read at 38.3 µM for the half of the compounds with a filed dose; 0% is about no effect
FBPA Giardia inh: inhibitors of Giardia lamblia fructose-1,6-bisphosphate aldolase; Potency, µM (doses to about 59.6 µM), for inactives: top-dose activity, negative = inhibition, hits mostly inhibitors; purified Giardia FBPA; A8B2U2; 290,000 compounds, 0.71% hits; also: potency is read from the fitted curve at half-maximal effect; % is scaled to controls: 0 for no effect and ±100 for the full control effect; nearly all actives have a fitted effect of over 55% in size
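Giardia FBPA (40 nM reagent) was preincubated 10 min at RT with compound (up to 57.5 uM final), then substrate plus GAPDH/TPI/NAD/arsenate coupling system with diaphorase/resazurin was added; resorufin fluorescence (525/598 nm) was read after 20 min.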
RE007 growth inh: less growth of the S. pombe RE007 Vpr strain; S. pombe RE007 Vpr strain, BacTiter-Glo ATP luminescence, 24 h; Potency, µM (top dose mostly 92.2 µM), inactives show at the highest dose activity change, negative = less growth, actives largely listed as inhibitors; 360,000 compounds, 0.21% hits; active = well fitted falling curve with a large enough effect; inconclusive = small, poorly fitted or top-dose-only effect; inactive = no such curve, though single readings can be large or run the other way; also: potency is read from the fitted curve at half-maximal effect; % is scaled to controls: 0 for no effect and ±100 for the full control effect; nearly all actives have a fitted effect of over 50% in size
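Fission yeast RE007 carrying one integrated HIV-1 vpr copy, seeded at OD 0.01 in PMG+AL medium with 23 nL pinned compound. Grown 24 h at 30 degrees; viability read by BacTiter-Glo luminescence after 5 min.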
LmPK inh: LmPK (Leishmania mexicana) enzyme inhibition. Q27686. Potency, µM (highest dose often 57.5 µM), for the others: at the top dose activity change, negative = inhibition, most hits filed as inhibitors. 290,000 compounds, 0.37% hits. purified LmPK, Kinase-Glo ATP luminescence, 1 h; also: potency is read from the fitted curve at half-maximal effect; % is scaled to controls: 0 for no effect and ±100 for the full control effect
Target sequence (Q27686 whole entry, looked up): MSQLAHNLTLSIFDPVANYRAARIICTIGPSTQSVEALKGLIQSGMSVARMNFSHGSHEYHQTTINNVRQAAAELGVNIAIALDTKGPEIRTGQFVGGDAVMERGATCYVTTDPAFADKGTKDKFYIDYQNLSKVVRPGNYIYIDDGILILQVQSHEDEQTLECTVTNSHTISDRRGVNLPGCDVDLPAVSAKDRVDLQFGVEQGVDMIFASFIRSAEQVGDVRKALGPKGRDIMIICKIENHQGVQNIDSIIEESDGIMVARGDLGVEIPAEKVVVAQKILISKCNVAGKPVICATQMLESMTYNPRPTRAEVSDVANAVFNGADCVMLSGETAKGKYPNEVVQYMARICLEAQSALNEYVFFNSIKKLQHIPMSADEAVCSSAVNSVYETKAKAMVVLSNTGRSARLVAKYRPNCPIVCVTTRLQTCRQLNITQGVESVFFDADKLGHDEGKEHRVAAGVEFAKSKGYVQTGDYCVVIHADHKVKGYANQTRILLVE
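Purified LmPK (0.1 nM) with 0.5 mM PEP and 0.1 mM ADP in imidazole buffer pH 7.2 with MgCl2/KCl, 1 h at room temperature. ATP formed was read by luciferase luminescence and normalized to no-enzyme and uninhibited controls.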
TbPYK inhibitor: blocks Trypanosoma brucei pyruvate kinase; TbPYK enzyme, Kinase-Glo Plus ATP luminescence, 45 min; Potency, µM (doses to about 76.8 µM), for inactives: at the highest dose activity, negative = inhibition, hits mostly inhibitors; 410,000 compounds, 0.12% hits; AID 624173; also: potency is read from the fitted curve at half-maximal effect; % is scaled to controls: 0 for no effect and ±100 for the full control effect; nearly all actives have a fitted effect of over 50% in size
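Activity of T. brucei pyruvate kinase was followed by Kinase-Glo Plus luminescence after the enzyme reacted 45 min at room temperature with 130 uM ADP (final) and substrate. Test compounds were added before ADP at multiple concentrations.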
Shiga toxin inh: blocks Shiga toxin action in Vero cells; Vero cells, Shiga toxin protein synthesis inhibition reporter; inhibition, % at 38.7 µM; 290,000 compounds, 9.2% hits; in the data active = inhibition mostly above about 28%, no sharp cut-off; inactive = mostly below about 43%; also: 0% is about no effect
Active calls of the source: *; ? = inconclusive; . = no result shown. Unless noted, calls follow the shape of the dose curve; as a rule, active = well fitted curve in the direction sought with a large enough effect; inconclusive = small, poorly fitted or top-dose-only effect, or another doubt; inactive = no such curve, though single readings can be large; an effect the other way counts as inactive or inconclusive.

SMILES | CHX counter | FBPA Giardia inh | RE007 growth inh | LmPK inh | TbPYK inhibitor | Shiga toxin inh
COc1ccc(-c2cn3c(C)c(C(=O)Nc4cc(NC(C)=O)ccc4OC)sc3n2)cc1 | 1 | 0% | 5% | -4% | -12% | 6
CCc1ccc(OCC(=O)N(Cc2ccco2)Cc2ccco2)cc1 | . | . | . | . | 0% | .
CC(=NNc1nc2ccccc2s1)c1ccncn1 | . | . | ? | . | 2% | .
COc1ccc(C(=O)/C=C/c2cn(CC(O)CN3CCOCC3)c3ccccc23)cc1 (stereo not given) | 12* | -10% | 27% | -6% | -4% | 13
O=[N+]([O-])c1c(Nc2ccccn2)cc(Cl)c2nonc12 | 1 | 0.45µM* | 8.9µM* | -9% | -2% | -2
CN1CCN(C(=O)C2CCCCC2)CC1 | . | . | . | . | 1% | .
CN1CCN(c2ncc3nc(-c4cccs4)c(=O)n(CCc4ccccc4)c3n2)CC1 | . | 5% | . | . | . | .
CC(=O)c1cnc2cc(C)nn2c1C | -2 | 0% | 19% | -4% | -8% | -4
CC(=O)Nc1ccc2c(c1)n(C)c(=O)n2C | 1 | -5% | 13% | 1% | 1% | 11
CC(=NC1CCCCC1)C1=C(O)c2ccccc2C1=O | 46* | ? | 2% | 2% | 1% | 50
O=C(Nc1cccnc1Cl)c1cc(-c2ccco2)on1 | 41* | 3% | -16% | -5% | -8% | 83*
Cc1ccc(C2CCN(C(=O)Nc3ccc(Cl)c(Cl)c3)C2)cc1 (stereo not given) | . | . | . | . | 5% | .
O=C(Nc1cccc(F)c1)Nc1ccc2c(c1)CCC2 | 25* | . | -14% | 4% | 0% | 80*
Cc1ccc(-c2nc(Nc3ccccc3)n[nH]2)cc1 | 43* | -5% | -12% | 0% | 2% | 83*
Cc1cc(C)c2c(N)c(C(=O)Nc3ccccc3Br)sc2n1 | 24* | 3% | -7% | 0% | -3% | 39*
CCOc1ccc(C(=O)NCCc2sc(-c3ccc(F)cc3)nc2C)cc1 | . | . | . | . | -1% | .
CCOC(=O)Cc1csc(NC(=O)c2ccc(Cl)s2)n1 | 60* | -2% | -30% | -4% | 12% | 54*
COc1ccc2[nH]cc(CCNc3ncncc3-c3ccoc3)c2c1 | . | -16% | . | . | . | .
O=C(NCc1cc(F)cc2c1OCCO2)[C@H]1C[C@@H]1[C@H](NP(=O)(c1ccccc1)c1ccccc1)c1ccccc1 | . | -3% | . | . | . | .
Cc1cc(C)cc(C(=O)Nc2ccc(N3CCCC3)cc2)c1 | 50* | -6% | 4% | -13% | -19% | 72*
CN(C)c1ccc(NC(=O)Oc2ccccc2)cc1 | 29* | ? | ? | ? | ? | 60*
COC(=O)c1sc(NC(=O)c2cc(-c3ccccc3)nc3ccccc23)c(C#N)c1C | -1 | 1.4µM* | 5% | 2% | ? | -12
COCC1=C2c3ccccc3[C@H](C[N+](=O)[O-])C(C(=O)OC)(C(=O)OC)C[C@@H]2n2c(=O)n(-c3ccccc3)c(=O)n2C1 | . | -5% | . | . | . | .
CCN(CC)c1ccc(NC(=O)c2cc(CN3CCCC3)on2)c(C)c1 | . | . | . | . | -15% | .
Cc1cccc(-c2nsc(SCC(=O)NCC3CCCO3)n2)c1 (stereo not given) | 44* | 7% | -4% | 3% | -10% | 91*
CCN(CC)c1ccc(/C=N/NC(=O)c2ccc(Br)o2)cc1 | 33* | -1% | -14% | -7% | -10% | 38*
CC(C)Nc1oc(-c2ccccc2)nc1-c1cccc2ccccc12 | . | -1% | . | . | . | .
